Measured values as given in a collection of fitness landscapes (doi:10.1016/j.celrep.2020.107928).
In all, about 81,000 sequences were measured (“one-hybrid fitness for binding NBS DNA”: median about -0.1, highest 2% from about 0.36 on). For the sample, the highest values were picked, then their nearest neighbours and some sequences at random.

B1: Caulobacter ParB omega fusion; a variant is named by its letters at X, in order, B8GW30 (parent)
chain: MESVVVGEPGMSEGRRGLGRGLSALLGEVDAAPAQAPGEQLGGSREAPIEILQRNPDQPRRTFREEDLEDLSNSIREKGVLQPILVRPSPDTAGEYQIVAGERAWRAAQRAGLKTVPIMVRELDDLAVLEIGIIENVQRADLNVLEEALSYKVLMEKFERTQENIAQTIGKSXSHVANXMRLLXLPDEVQSYLVSGELTAXHARAIAAAADPVALAKQIIEGGLSVRETEALARKAPNLSAGKSKGGRPPRVKDTDTQALESDLSSVLGLDVSIDHRGSTGTLTITYATLEQLDDLCNRLTRGI

Variants of: B1
Assay: one-hybrid fitness for binding NBS DNA (the Noc-binding site; scaled: cognate 1, non-cognate 0); higher = stronger binding
Conditions: with NBS DNA site
Summary of the method: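 Pre- and post-selection plasmids were Illumina-sequenced, three replicate libraries were pooled, and any variant with under 10 reads was removed. The libraries were Caulobacter ParB with four specificity codons randomised, selected in E. coli USO through a HIS3 reporter whose site is 19 bp from the promoter. Cells grew 48 hours at 37°C on M9 without histidine, with 0.1 mM IPTG and 5 mM 3-AT. Fitness is the log change in variant-to-wild-type read ratio, rescaled against cognate and non-cognate.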

| Variant | one-hybrid fitness for binding NBS DNA |
| --- | --- |
| TIRS | ≤ 0.2 |
| SHCW | ≤ 0.2 |
| PSRV | ≤ 0.2 |
| QMAC | ≤ 0.2 |
| DGSR | ≤ 0.2 |
| HLCR | ≤ 0.2 |
| TSRL | ≤ 0.2 |
| VDPI | ≤ 0.2 |
| VKWG | ≤ 0.2 |
| NFAR | ≤ 0.2 |
| TAGV | ≤ 0.2 |
| RRAR | 0.757 |
| RRAM | 0.306 |
| RRFR | 0.728 |
| RRAG | 0.357 |
| NERC | ≤ 0.2 |
| VQTI | ≤ 0.2 |
| RMTM | ≤ 0.2 |
| VKPG | ≤ 0.2 |
| MIPC | ≤ 0.2 |
| QIAH | ≤ 0.2 |

| Variant | one-hybrid fitness for binding NBS DNA |
| --- | --- |
| QPAR | ≤ 0.2 |
| QCAR | 0.643 |
| QIFR | 0.301 |
| QEAR | ≤ 0.2 |
| QSAR | 0.526 |
| QSAH | ≤ 0.2 |
| QIAR | 0.397 |
| QSAD | ≤ 0.2 |
| PIRY | ≤ 0.2 |
| TWMC | ≤ 0.2 |
| IDTL | ≤ 0.2 |
| TIIR | ≤ 0.2 |
| NVDM | ≤ 0.2 |
| SALS | ≤ 0.2 |
| QSKN | 0.359 |
| QLKQ | 0.331 |
| QLKH | 0.487 |
| QLVS | ≤ 0.2 |
| QLVH | ≤ 0.2 |
| QLKS | 0.573 |
| QCKN | 0.445 |

| Variant | one-hybrid fitness for binding NBS DNA |
| --- | --- |
| QPKN | ≤ 0.2 |
| QLVN | ≤ 0.2 |
| QLKP | ≤ 0.2 |
| QLKN | 0.365 |
| QLKD | ≤ 0.2 |
| HLWL | ≤ 0.2 |
| WMPR | ≤ 0.2 |
| DMKY | ≤ 0.2 |
| PLDP | ≤ 0.2 |
| TIRA | ≤ 0.2 |
| EGSN | ≤ 0.2 |
| LRCP | ≤ 0.2 |
| GCSF | ≤ 0.2 |
| HDFR | ≤ 0.2 |
| DATM | ≤ 0.2 |
| TSVL | ≤ 0.2 |
| CRHF | ≤ 0.2 |
| RHIT | 0.243 |
| RHQT | 0.39 |
| RAQT | 0.395 |
| RHRT | 0.583 |

| Variant | one-hybrid fitness for binding NBS DNA |
| --- | --- |
| RSQT | 0.418 |
| RFQT | 0.242 |
| RHLT | 0.33 |
| RHPT | ≤ 0.2 |
| RHYT | 0.287 |
| RAQC | ≤ 0.2 |
| RDQT | ≤ 0.2 |
| RAQP | ≤ 0.2 |
| CHYG | ≤ 0.2 |
| ASMD | ≤ 0.2 |
| FIRR | ≤ 0.2 |
| MIQP | ≤ 0.2 |
| RIQT | 0.329 |
| RPQT | ≤ 0.2 |
| RCQT | 0.513 |
| QRKA | 0.692 |
| QRVA | 0.511 |
| DRKA | ≤ 0.2 |
| QCVA | 0.298 |
| QPVA | ≤ 0.2 |
| NRKA | ≤ 0.2 |
